Compounds without any hit were thinned out: in the full panel of roughly 83,000, 20% have a hit.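 Compound tested at a single concentration for 48 hours in 96-well plates; a percent growth value below 10 was scored as active.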 Calls of active or inactive are those of the source.
Legend:
Test in all cases: NCI-60 one-dose screen, 48 h (100 = growth as untreated, 0 = no growth, -100 = all killed)
Conditions in all cases: 10 µM unless noted
DU-145 prostate = tested on: DU-145 prostate
K-562 leukemia = tested on: K-562 leukemia
MALME-3M melanoma = tested on: MALME-3M melanoma
MDA-MB-231 breast = tested on: MDA-MB-231 breast
RXF 393 renal = tested on: RXF 393 renal
SF-268 CNS = tested on: SF-268 CNS
SF-295 CNS = tested on: SF-295 CNS
SF-539 CNS = tested on: SF-539 CNS
UACC-257 melanoma = tested on: UACC-257 melanoma
M14 melanoma = tested on: M14 melanoma
HCT-15 colon = tested on: HCT-15 colon
HT29 colon = tested on: HT29 colon
SNB-75 CNS = tested on: SNB-75 CNS
SNB-19 CNS = tested on: SNB-19 CNS
U251 CNS = tested on: U251 CNS
PC-3 prostate = tested on: PC-3 prostate
SK-MEL-5 melanoma = tested on: SK-MEL-5 melanoma
UACC-62 melanoma = tested on: UACC-62 melanoma
LOX IMVI melanoma = tested on: LOX IMVI melanoma
SK-MEL-28 melanoma = tested on: SK-MEL-28 melanoma

Measured: growth

CC(=O)Oc1c2c(nc3c1c1ccccc1n3Cc1ccccc1)-c1ccccc1C2
inactive: DU-145 prostate 99.1% | K-562 leukemia 78.4% | MALME-3M melanoma 102% | MDA-MB-231 breast 80.4% | RXF 393 renal 116% | SF-268 CNS 93.2% | SF-295 CNS 96% | SF-539 CNS 94.5% | UACC-257 melanoma 93.2% | M14 melanoma 88.3% | HCT-15 colon 84.9% | HT29 colon 75.4% | SNB-75 CNS 75.7% | SNB-19 CNS 96.7% | U251 CNS 78.7% | PC-3 prostate 71.8% | SK-MEL-5 melanoma 83.7% | UACC-62 melanoma 70.2% | LOX IMVI melanoma 88.1% | SK-MEL-28 melanoma 100%

C=C1C(=O)O[C@H]2[C@H]1CC/C(COC(=O)n1ccnc1)=C\CC[C@@]1(C)O[C@@H]21
inactive: DU-145 prostate 96.8% | K-562 leukemia 86.7% | MALME-3M melanoma 90.8% | MDA-MB-231 breast 95.9% | RXF 393 renal 102% | SF-268 CNS 110% | SF-295 CNS 100% | SF-539 CNS 102% | UACC-257 melanoma 90.7% | M14 melanoma 84.3% | HCT-15 colon 83.5% | HT29 colon 100% | SNB-75 CNS 92.8% | SNB-19 CNS 99% | U251 CNS 99.1% | PC-3 prostate 90.1% | SK-MEL-5 melanoma 98.5% | UACC-62 melanoma 91.6% | LOX IMVI melanoma 90.4% | SK-MEL-28 melanoma 102%

COc1ccc2[nH]c(=O)c(/C=C/C(=O)c3ccccc3OC)cc2c1
inactive: DU-145 prostate 10.8% | MALME-3M melanoma 38.6% | UACC-257 melanoma 37.6% | M14 melanoma 13.8% | HCT-15 colon 11.3% | SNB-19 CNS 17% | PC-3 prostate 22.1% | SK-MEL-5 melanoma 25.2% | UACC-62 melanoma 25.7% | LOX IMVI melanoma 10.2% | SK-MEL-28 melanoma 50.5%
active: K-562 leukemia 4.24% | MDA-MB-231 breast 0.317% | RXF 393 renal -7.9% | SF-268 CNS 9.36% | SF-295 CNS 8.29% | SF-539 CNS -10% | HT29 colon 7.17% | SNB-75 CNS -11.5% | U251 CNS 5.14%

C=C(C)[C@@H]1CC[C@]2(C(=O)O)CC[C@]3(C)[C@H](CC[C@@H]4[C@@]5(C)C[C@@H](CC#Cc6ccccc6)C(=O)C(C)(C)[C@@H]5CC[C@]43C)[C@@H]12
inactive: DU-145 prostate 37.3% | K-562 leukemia 16.9% | MALME-3M melanoma 38.1% | MDA-MB-231 breast 55.3% | RXF 393 renal 71.5% | SF-268 CNS 50% | SF-295 CNS 34.8% | SF-539 CNS 49.1% | UACC-257 melanoma 60.5% | M14 melanoma 36.5% | HCT-15 colon 18.8% | HT29 colon 23.9% | SNB-75 CNS 65.1% | SNB-19 CNS 46.3% | U251 CNS 27.8% | PC-3 prostate 35.3% | SK-MEL-5 melanoma 32% | UACC-62 melanoma 42.4% | LOX IMVI melanoma 45.1% | SK-MEL-28 melanoma 45.1%

O=CN1N=C(c2ccc(F)cc2)CC1c1cccc(Nc2ccnc3cc(C(F)(F)F)ccc23)c1 (stereo not given)
inactive: DU-145 prostate 70.9% | K-562 leukemia 22.7% | MALME-3M melanoma 67.9% | MDA-MB-231 breast 72.5% | RXF 393 renal 71.2% | SF-268 CNS 51.9% | SF-295 CNS 44.2% | SF-539 CNS 77.5% | UACC-257 melanoma 48.6% | M14 melanoma 70% | HCT-15 colon 58% | HT29 colon 47.8% | SNB-75 CNS 92% | SNB-19 CNS 63.9% | U251 CNS 53.2% | PC-3 prostate 41.8% | UACC-62 melanoma 53.4% | LOX IMVI melanoma 40.2% | SK-MEL-28 melanoma 82.2%
active: SK-MEL-5 melanoma -15.2%

C=C1C(=O)O[C@H]2[C@H]1CCC(/C=N/c1ncc(Br)cc1N)=C\CC[C@@]1(C)O[C@@H]21
active: K-562 leukemia 2.64% | MALME-3M melanoma -9.18% | MDA-MB-231 breast -15.5% | RXF 393 renal -79.3% | M14 melanoma -12.4% | HCT-15 colon -45.3% | HT29 colon -18.6% | LOX IMVI melanoma -75.3% | SK-MEL-28 melanoma -25.8%
inactive: DU-145 prostate 15.5% | SF-268 CNS 52.5% | SF-295 CNS 70.3% | SF-539 CNS 25.8% | UACC-257 melanoma 22% | SNB-75 CNS 85.3% | SNB-19 CNS 44.2% | U251 CNS 47.9% | PC-3 prostate 26.7% | SK-MEL-5 melanoma 39.9% | UACC-62 melanoma 22.5%

C=C1C(=O)O[C@H]2[C@H]1CC/C(COC(=O)N1CCC[C@H]1C(=O)Nc1ccc(OC)c(C(N)=O)c1O)=C\CC[C@@]1(C)O[C@@H]21
active: RXF 393 renal -12.7% | SF-539 CNS -4.09% | HT29 colon -8.09%
inactive: DU-145 prostate 39.4% | K-562 leukemia 11.2% | MALME-3M melanoma 27.3% | MDA-MB-231 breast 46% | SF-268 CNS 54.6% | SF-295 CNS 90.1% | UACC-257 melanoma 25.2% | M14 melanoma 36.5% | HCT-15 colon 59.6% | SNB-75 CNS 84% | SNB-19 CNS 60.5% | U251 CNS 51.6% | PC-3 prostate 74.4% | SK-MEL-5 melanoma 63.7% | UACC-62 melanoma 34.5% | LOX IMVI melanoma 43.4% | SK-MEL-28 melanoma 49.4%

Oc1ccc(CNNc2ccnc3c(O)cccc23)c2cccnc12
active: K-562 leukemia 9.71% | SK-MEL-5 melanoma -20.2%
inactive: DU-145 prostate 43.4% | MALME-3M melanoma 66.7% | MDA-MB-231 breast 37.4% | RXF 393 renal 59.6% | SF-268 CNS 37.6% | SF-295 CNS 17.7% | SF-539 CNS 32.2% | UACC-257 melanoma 38.3% | M14 melanoma 30.9% | HCT-15 colon 23.9% | HT29 colon 73.8% | SNB-75 CNS 54.9% | SNB-19 CNS 29.7% | U251 CNS 25.8% | PC-3 prostate 29.7% | UACC-62 melanoma 24.6% | LOX IMVI melanoma 16.4% | SK-MEL-28 melanoma 49.7%

CC(C)(C#N)c1cc(F)cc(C(=O)Nc2cc(Nc3ncccc3-c3ncnc4nc[nH]c34)ccc2F)c1
inactive: DU-145 prostate 56.1% | MDA-MB-231 breast 22.4% | RXF 393 renal 34.1% | SF-268 CNS 60.6% | SF-295 CNS 46.1% | SF-539 CNS 20.8% | UACC-257 melanoma 23.7% | HCT-15 colon 37.8% | HT29 colon 10.1% | SNB-75 CNS 78.7% | SNB-19 CNS 58% | U251 CNS 40.7% | PC-3 prostate 54.2% | SK-MEL-5 melanoma 20.3% | SK-MEL-28 melanoma 18.5%
active: K-562 leukemia 5.97% | MALME-3M melanoma -28.4% | M14 melanoma 5.28% | UACC-62 melanoma 9.35% | LOX IMVI melanoma -23.6%

Cc1nc2sc(C(=O)Nc3cccc(Cl)c3C)c(N)c2cc1C(C)O (stereo not given)
active: K-562 leukemia 7.36% | RXF 393 renal 3.16% | SF-539 CNS -12.5% | HT29 colon 1.68% | SK-MEL-5 melanoma 9.62%
inactive: DU-145 prostate 20% | MALME-3M melanoma 71% | MDA-MB-231 breast 47.5% | SF-268 CNS 47.9% | SF-295 CNS 15% | UACC-257 melanoma 46.9% | M14 melanoma 23.4% | HCT-15 colon 16.4% | SNB-75 CNS 13.9% | SNB-19 CNS 22.4% | U251 CNS 17.7% | PC-3 prostate 13.3% | UACC-62 melanoma 30.7% | LOX IMVI melanoma 29.9% | SK-MEL-28 melanoma 62.1%

CCO/C=N/S(=O)(=O)c1cc2c(cc1Cl)NC=NS2(=O)=O
inactive: DU-145 prostate 108% | K-562 leukemia 99.9% | MALME-3M melanoma 107% | MDA-MB-231 breast 106% | RXF 393 renal 103% | SF-268 CNS 103% | SF-295 CNS 104% | SF-539 CNS 98.1% | UACC-257 melanoma 90.2% | M14 melanoma 101% | HCT-15 colon 107% | HT29 colon 97.4% | SNB-75 CNS 106% | SNB-19 CNS 103% | U251 CNS 95.4% | PC-3 prostate 92.3% | SK-MEL-5 melanoma 102% | UACC-62 melanoma 104% | LOX IMVI melanoma 98.4% | SK-MEL-28 melanoma 120%

O=C(Nc1cc(Br)ccn1)c1cc2cc(Nc3nc(-c4ccccc4)nc4ccccc34)ccc2oc1=O
inactive: DU-145 prostate 111% | K-562 leukemia 88.6% | MALME-3M melanoma 117% | MDA-MB-231 breast 118% | RXF 393 renal 133% | SF-268 CNS 112% | SF-295 CNS 108% | SF-539 CNS 105% | UACC-257 melanoma 112% | M14 melanoma 102% | HCT-15 colon 107% | HT29 colon 104% | SNB-75 CNS 92.3% | SNB-19 CNS 107% | U251 CNS 107% | PC-3 prostate 93.6% | SK-MEL-5 melanoma 101% | UACC-62 melanoma 103% | LOX IMVI melanoma 83.8% | SK-MEL-28 melanoma 114%

CC(=O)Nc1ccc2c(c1)Cc1cc(F)ccc1-2
inactive: DU-145 prostate 96.4% | K-562 leukemia 91.4% | MALME-3M melanoma 104% | MDA-MB-231 breast 101% | RXF 393 renal 117% | SF-268 CNS 80.7% | SF-295 CNS 101% | SF-539 CNS 97% | UACC-257 melanoma 99.7% | M14 melanoma 110% | HCT-15 colon 105% | HT29 colon 92.2% | SNB-75 CNS 87.4% | SNB-19 CNS 103% | U251 CNS 95.5% | PC-3 prostate 95.5% | SK-MEL-5 melanoma 102% | UACC-62 melanoma 90.7% | LOX IMVI melanoma 95.8% | SK-MEL-28 melanoma 117%

COC(=O)c1ccc2c(c1)n(Cc1ccc3ccccc3c1)c[n+]2Cc1ccc2ccccc2c1
inactive: DU-145 prostate 72.5% | K-562 leukemia 20.6% | MDA-MB-231 breast 28.5% | RXF 393 renal 69.3% | SF-268 CNS 40.9% | SF-295 CNS 58.7% | SF-539 CNS 65.7% | UACC-257 melanoma 42% | M14 melanoma 14.1% | HCT-15 colon 98.6% | HT29 colon 10.1% | SNB-75 CNS 60.1% | SNB-19 CNS 33.1% | U251 CNS 32.9% | PC-3 prostate 29.6% | LOX IMVI melanoma 23.9% | SK-MEL-28 melanoma 21.6%
active: MALME-3M melanoma -4.4% | SK-MEL-5 melanoma 4.24% | UACC-62 melanoma -15.9%

O=C1CCC23OC(c4ccccc4N12)C(O)C(O)C3O (stereo not given)
inactive: DU-145 prostate 107% | K-562 leukemia 90.4% | MALME-3M melanoma 91.6% | MDA-MB-231 breast 103% | RXF 393 renal 113% | SF-268 CNS 96.6% | SF-295 CNS 110% | SF-539 CNS 101% | UACC-257 melanoma 102% | M14 melanoma 100% | HCT-15 colon 109% | HT29 colon 91.6% | SNB-75 CNS 113% | SNB-19 CNS 101% | U251 CNS 105% | PC-3 prostate 95.6% | SK-MEL-5 melanoma 111% | UACC-62 melanoma 98.5% | LOX IMVI melanoma 100% | SK-MEL-28 melanoma 118%

— PubChem BioAssay (NCI)
